Compound activity as filed in PubChem.
The list is not random: actives were taken first. Their share in the collection is about 4.2%.
hgDAF-12 ag – agonists of H. glycines DAF-12 nuclear receptor; HEK293 GAL4-hgDAF12 UAS-luciferase reporter, agonist luminescence; normalized to butyrate control; activation, % at 6.8 µM; 1.8% of 370,000 active;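 active means activation above a cutoff set at the mean of all screened compounds plus 3 SD, cut at about 10% in these data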;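 further: 0% = DMSO wells and 100% = sodium butyrate wells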
hcDAF-12 act – H. contortus DAF-12 activation, primary screen; activation, % at 6.8 µM; AID 652067; 1.4% of 370,000 active; HEK293 hcDAF-12 lit1-tk-luc reporter, luminescence; 0% DMSO, 100% Δ7-dafachronic acid;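 active means activation above the mean of all tested compounds plus 3 SD, cut at about 5.5% in these data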;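 further: 100% = response to 3 µM Δ7-dafachronic acid high control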
ssDAF12 agonist – S. stercoralis DAF-12 activation, primary screen; HEK293 ssDAF-12/GRIP1 lit1-tk-luc reporter, luminescence; % of 3 µM dafachronic acid response; activation, % at 6.8 µM; 1% of 370,000 active;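 active means activation above the mean over all tested compounds plus 3 SD, cut at about 0.9% in these data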;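 further: 0% = DMSO-only wells and 100% = 3 µM delta7-dafachronic acid wells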
SMARCA2 activ – increases SMARCA2 function in MMTV reporter cells; MG213 cells, MMTV-luciferase reporter, dexamethasone, overnight; 1% of 370,000 active; AID 652017; activation, % at 9.1 µM; in the data active means activation above about 7.8%;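 further: 0% = vehicle wells and 100% = reference activator wells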
DAX1 StAR inh – blocks DAX1 repression of SF-1 activated StAR promoter; HEK293T StAR-luciferase reporter, SF-1/DAX-1 repression relief; inhibition, % at 6.8 µM; 1.1% of 370,000 active; AID 652010;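 active means inhibition above the mean over all tested compounds plus 3 SD, cut at about 3.6% in these data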;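 further: 0% = DAX-1 cells with DMSO and 100% = cells lacking DAX-1 with DMSO; higher inhibition means more luminescence from relief of DAX-1 repression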
LXRb hcDAF ctr – counter-screen for hcDAF-12 agonists: agonists of human LXR-beta | shares compounds with hcDAF-12 act | HEK293 Gal4-LXR tk-luc reporter, luminescence, 24 h; normalized: DMSO 0%, positive control 100% | activation, % at 6.8 µM | 3,400 tested, under 10 active;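 active means mean percent activation of the reporter above a cutoff set as the average over tested compounds plus their standard deviation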
Target sequence (P55055 whole entry, looked up, the tested form may be a part): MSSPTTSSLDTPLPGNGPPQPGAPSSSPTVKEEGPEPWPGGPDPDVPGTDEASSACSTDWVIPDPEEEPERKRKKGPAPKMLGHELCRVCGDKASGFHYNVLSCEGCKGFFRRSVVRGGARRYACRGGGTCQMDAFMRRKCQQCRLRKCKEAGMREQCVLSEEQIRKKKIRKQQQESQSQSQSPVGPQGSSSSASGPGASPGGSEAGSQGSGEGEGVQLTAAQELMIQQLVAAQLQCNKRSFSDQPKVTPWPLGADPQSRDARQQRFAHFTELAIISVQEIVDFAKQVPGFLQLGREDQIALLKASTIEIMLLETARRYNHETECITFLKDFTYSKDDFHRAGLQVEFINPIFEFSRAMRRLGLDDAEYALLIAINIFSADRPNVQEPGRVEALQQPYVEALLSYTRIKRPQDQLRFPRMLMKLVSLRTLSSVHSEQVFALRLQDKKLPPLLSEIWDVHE
hcDAF12 ag – confirmation of H. contortus DAF-12 agonists | shares compounds with hcDAF-12 act | HEK293 hcDAF-12 lit1-tk-luc reporter, luminescence; % of Δ7-dafachronic acid response | activation, % at 6.8 µM | 61% of 3,400 active | AID 743032;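 active means mean activation across triplicate tests above the threshold derived from the earlier primary screen, cut at about 5.5% in these data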;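 further: 0% = DMSO only wells and 100% = 3 µM Δ7-dafachronic acid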
hgDAF12 ag – hgDAF-12 agonism, confirmation assay; shares compounds with hgDAF-12 ag; HEK293 GAL4-hgDAF12 luciferase reporter, agonist mode; percent of butyrate response; activation, % at 6.8 µM; 80% of 3,300 active; AID 743050;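 active means mean activation over triplicate wells above the hit cutoff derived from the earlier primary screen, cut at about 11% in these data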;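 further: 0% = DMSO low control and 100% = 2 mM sodium butyrate high control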
LXR ag 2 – activates human LXR-beta, counter-screen for DAF-12 agonists. shares compounds with hgDAF-12 ag. HEK293 Gal4-LXR luciferase reporter, 24 h. activation, % at 6.8 µM. 3,300 tested, under 10 active. AID 743051;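 active means mean activation of the triplicate above a set limit carried over from the primary screen, none filed active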
Active calls of the source: *; nt = no result shown.

SMILES	hgDAF-12 ag	hcDAF-12 act	ssDAF12 agonist	SMARCA2 activ	DAX1 StAR inh	LXRb hcDAF ctr	hcDAF12 ag	hgDAF12 ag	LXR ag 2
COc1ccc2c(CCN3C(=O)c4ccccc4C3=O)c(-c3c(CCN4C(=O)c5ccccc5C4=O)c4ccccc4n3C(=O)OC(C)(C)C)[nH]c2c1	-3	-1	-2	nt	nt	nt	nt	nt	nt
Cc1ccc(COc2ccc(/C=N/O)cc2)cc1	17*	7.8*	1.4*	5	2	1	7.0*	17*	1
O=C(COc1ccc2ccccc2c1)Nc1nccs1	19*	6.7*	0	4	3.6*	2	7.2*	18*	1
Cc1nn(-c2nc3ccccc3s2)c(N)c1-c1ccccc1	19*	15*	0	0	4.5*	1	5	18*	1
Cc1ccc(-c2cc(-c3cccc(F)c3)n[nH]2)c(O)c1	14*	13*	2.5*	-1	4.2*	1	7.6*	17*	1
CC1(C)CC(/C=C/c2ccccc2)=Nc2ccccc2N1	19*	7.6*	1.8*	5	2	0	2	10	0
Cc1cn([C@H]2C[C@H](O)[C@@H](CNC/C=C/c3ccccc3[N+](=O)[O-])O2)c(=O)[nH]c1=O	1	3	0	-3	0	nt	nt	nt	nt
O=[N+]([O-])c1ccc(NN=Cc2cccc(O)c2)nc1	18*	10*	1	-2	1	1	4	21*	1
O=C(Nc1ccccc1)c1cc2ccccc2s1	22*	10*	1.1*	0	4.2*	2	11*	20*	1
O=S1(=O)CC(N2CCC(c3ccccc3)CC2)CN1Cc1cn(Cc2ccc(C(F)(F)F)cc2)nn1 (stereo unspecified)	-2	-1	-1	-4	-1	nt	nt	nt	nt
O=C(O)c1ccccc1C(=O)Nc1ccccc1NC(=O)c1ccccc1C(=O)O	15*	7.0*	0	2	3	0	0	13*	1
O=C(Nc1ccc2ccccc2n1)c1ccccc1Cl	16*	7.2*	0	4	1	2	5.7*	18*	1
O=C(CNC(=O)c1ccco1)Nc1ccc(F)c(Cl)c1	-2	-2	-1	2	0	nt	nt	nt	nt
COc1cccc(C(=O)N[C@H](C(=O)N2CCC[C@H]2C(=O)NC2CCCC2)C2CCCCC2)c1	1	-1	-1	-1	-1	nt	nt	nt	nt
O=C(Nc1ccon1)c1ccc(OC2CCCC2)cc1	14*	7.2*	0	0	4.5*	1	5	14*	1
COc1cccc(/C=N/Nc2ccc([N+](=O)[O-])cc2)c1O	25*	7.3*	1	4	1	2	7.2*	21*	1
CCOC(=O)N1CCN(C(=O)C[C@H]2C[C@@]3(C(=O)OC)C(=C[C@H](C(C)C)O[C@@H]3C3CC3)N(Cc3ccc4c(c3)OCO4)C2=O)CC1	-3	1	-1	-3	-1	nt	nt	nt	nt
Cc1ccc2c(c1)C1CS(=O)(=O)N(C3CCCC3)CN1C2 (stereo unspecified)	5	5	-1	-1	1	nt	nt	nt	nt
Cn1c(Cc2cccs2)nnc1SCC(=O)Nc1ccc2c(c1)OCCO2	2	-1	-1	-2	-1	nt	nt	nt	nt
Cn1c(=O)c(C(=O)Nc2ccccn2)c(O)c2ccccc21	17*	14*	3.0*	5	3.9*	2	18*	24*	1
CCOC(=O)[C@]12CCCC=C1N(Cc1ccccc1)C(=O)[C@H](CC(=O)NCc1ccccc1)C2	0	0	-1	-5	0	nt	nt	nt	nt
COc1ccccc1C(CNC(=O)c1ccc(S(=O)(=O)NCc2ccco2)cc1)N(C)C (stereo unspecified)	-1	1	-1	-4	0	nt	nt	nt	nt
OC(c1ccccc1)(c1ccccc1)C1CCN(CCCOc2cc(F)cc(F)c2)CC1	1	1	-1	-4	0	nt	nt	nt	nt
Cc1csc(NC(=O)c2cc3c(s2)CCC3)n1	17*	7.4*	1	3	3	2	9.0*	18*	1
O=C(N=Nc1c(O)[nH]c2ccccc12)c1cc(NS(=O)(=O)c2cccs2)cc(NS(=O)(=O)c2cccs2)c1	0	0	-1	-2	0	nt	nt	nt	nt
SMILES	hgDAF-12 ag	hcDAF-12 act	ssDAF12 agonist	SMARCA2 activ	DAX1 StAR inh	LXRb hcDAF ctr	hcDAF12 ag	hgDAF12 ag	LXR ag 2
CCC[C@H]1[C@@H](OC(=O)NCc2ccccc2)CC[C@@]23CCCN2C(=O)CCC[C@@H]13	1	0	-2	nt	nt	nt	nt	nt	nt
CN(/N=C/c1ccncc1)c1cnc2ccccc2n1	19*	6.6*	1.5*	0	4.4*	1	10*	12*	1
O=C(Nc1cnc2ccccc2c1)c1ccco1	15*	7.1*	0	3	3	2	4	18*	1
COC(=O)c1ccccc1NC(=O)C1CC=CCC1C(=O)O (stereo unspecified)	-1	0	-1	-3	0	nt	nt	nt	nt
O=C(CSc1ccccc1)Nc1ccc(N2CCOCC2)cc1	8	1	-1	5	-1	nt	nt	nt	nt
Nc1ccccc1C(=O)N/N=C1\C2CN3CCN(C2)CC1(c1ccccc1)C3	14*	12*	0	3	3	0	0	2	0
O=C(N/N=C/c1c[nH]c2ccccc12)c1cc(-c2ccc(-c3ccccc3)cc2)n[nH]1	15*	7.8*	1	-2	1	0	4	0	0
CC(=O)Nc1cccc(/C(C)=N/NC(=O)c2cccs2)c1	18*	6.7*	0	4	2	0	1	1	0
CCCCNC(=O)C[C@@H]1C[C@@]2(C(=O)OCC)CCCC=C2N(CCC2=CCCCC2)C1=O	1	-1	-2	1	-1	nt	nt	nt	nt
C=CCN1C(=O)[C@H](CC(=O)N2CCSCC2)[C@@]2(C(=O)OCC)CCCC=C12	1	-3	0	0	1	nt	nt	nt	nt
c1ccc2c(-c3csc(-c4ccncc4)n3)c[nH]c2c1	28*	13*	1.6*	1	1	1	14*	15*	0
CCc1sc(C(=O)Nc2nc(C)cs2)cc1C	15*	9.2*	0	3	3	2	6.1*	17*	1
CCCN(CC1CC1)C(=O)CNc1nnnn1-c1ccccc1	4	-2	-1	-6	1	nt	nt	nt	nt
COc1ccc(-c2nc3ccccn3c2Cl)cc1	14*	15*	3.2*	3	3	2	19*	24*	1
Cc1ccc(Nc2ncnc3c2oc2ccccc23)cc1	15*	11*	1.3*	2	2	2	8.1*	18*	1
